Reference: the supplement of paper PMC6555819

These sequences were tested on VDR:RXRa (NR concentration 270 nM, RXRa partner concentration 90 nM) (assay: PBM binding z-score (relative to random genomic background probes); higher = stronger binding; sequences stand for … in GC…GCGATTGACAGCGTAGAATGAAGG).
Procedure: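 Protein-binding microarray (Agilent 4x180K custom design, double-stranded 60-nt probes: 5' GC cap, 34-nt variable region, 24-nt constant primer region; full probe sequence given). Purified or IVT nuclear receptor:RXRα heterodimers (3:1 NR:RXRα, mostly 270:90 nM) or homodimers were incubated for 1 h in PBS with 2% milk and no ligand, then detected with Alexa488 antibodies. Fluorescence from o1-orientation probes (~5 replicates averaged) was converted to z-scores against 500 random hg19 background probes. Variable regions are seed direct-repeat (DR0–DR5) sites, all their single-nucleotide variants and half-site ablations.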

Q: For TGAAGGAGGTTAAAGATCAGGGAACGTGGCGTCG, which PBM binding z-score is on record?
A: The PBM binding z-score was 1.24.

Q: For TTACCAAGGTGAAAGGTCGTTGACGCACGCCTTG, which PBM binding z-score is on record?
A: The PBM binding z-score was 3.29.

Q: Which PBM binding z-score does the source give for ATATGTAGGTTAAGGGACATTCAGGTTGGTTCGC here?
A: Its PBM binding z-score is 1.07.

Q: For GCTAGTTGGTCAGTAACAGGTCACACACCGGTCG, which PBM binding z-score is on record?
A: Its PBM binding z-score is 1.68.

Q: How did the PBM binding z-score turn out when CCTAGCAGGGCAATCTGGGTCACTCAAGGCTTGA was run?
A: The PBM binding z-score was 1.08.

Q: ACCTCTAGGTAAAGATAGTTCAGTGAATGCAAAT was tested. Which PBM binding z-score did it give?
A: Its PBM binding z-score is 0.302.

Q: With CGTCCAAGCTCAAGGTCAGTGAAAGAGACTCGAA as the sequence, how does the PBM binding z-score read?
A: The PBM binding z-score was 1.18.

Q: Which PBM binding z-score does the source give for TAGCGTAGGTCATTGGGCCAGTATAGTACGCATC here?
A: The PBM binding z-score was 2.41.

Q: How did the PBM binding z-score turn out when CAGCCTAGGCCAGGGCCAGTATAGGAGGAACGTT was run?
A: Its PBM binding z-score is -1.

Q: Which PBM binding z-score does the source give for GCGACTGGGGCATCAGCAGGTTACCATGACTTAA here?
A: Its PBM binding z-score is -0.443.

Q: How did the PBM binding z-score turn out when AGATCGAGGGCAATGAGTTGATAGCACGGGTGGC was run?
A: The PBM binding z-score was 5.15.

Q: With ATATGTAGGTTAAGGGTCAGTCAGGTTGGTTCGC as the sequence, how does the PBM binding z-score read?
A: Its PBM binding z-score is 4.37.

Q: For GCTGCTAGGTCAACTGATAGTCAGCTAAAGCTCG, which PBM binding z-score is on record?
A: Its PBM binding z-score is 0.945.

Q: For GCTTACGGGTCAAAGGTTATAGAATGAATAGAAT, which PBM binding z-score is on record?
A: The PBM binding z-score was 5.63.

Q: How did the PBM binding z-score turn out when TCTTGTAGATCAGCAGGTTAAGTAAGCTGGCCAA was run?
A: Its PBM binding z-score is 0.413.

Q: ACTATTAGTTGAGACGAGGGGAACCGATAGGTTG was tested. Which PBM binding z-score did it give?
A: Its PBM binding z-score is -0.291.

Q: With CGTGCAAGGTCATAGGAGGTCAGTGAAGACAGAT as the sequence, how does the PBM binding z-score read?
A: The PBM binding z-score was 6.87.

Q: For CGGCCAAGGTCATAGGAGGTCAGTGAAGACAGAT, which PBM binding z-score is on record?
A: Its PBM binding z-score is 6.19.

Q: CAAATTAGGTCACGAAAGGTCAAAGTCGAATGAC was tested. Which PBM binding z-score did it give?
A: Its PBM binding z-score is 7.06.

Q: TCTCTGAGGACACGAAGGTCAGAGCTTTCCAGAG was tested. Which PBM binding z-score did it give?
A: Its PBM binding z-score is 2.6.

Q: With TCATATACGTAATACAGGTGAAAGTCGGCATCTA as the sequence, how does the PBM binding z-score read?
A: Its PBM binding z-score is 1.29.

Q: For ACTATTAGTTGACTTAGGGTAACCGATACGACGC, which PBM binding z-score is on record?
A: The PBM binding z-score was 0.225.

Q: How did the PBM binding z-score turn out when TCATATAGGTACACAGGTGAAAGTCCGTAAGTTA was run?
A: Its PBM binding z-score is 1.32.

Q: With GAGACTGGGGCATCAGCAGGTTACCATAACTTAA as the sequence, how does the PBM binding z-score read?
A: Its PBM binding z-score is 0.317.

Q: How did the PBM binding z-score turn out when CGTCCAAGGACAAAGGTCAGTGAAGAGATGACGG was run?
A: The PBM binding z-score was 2.64.

Q: With CCTCGGAGGACAGAAGGTGAGAGCTGTCCGCTTT as the sequence, how does the PBM binding z-score read?
A: The PBM binding z-score was -0.483.

Q: How did the PBM binding z-score turn out when ACTATTAGTTGAAACGAGGGCAACCGATAGGTTG was run?
A: The PBM binding z-score was 1.63.

Q: With CATTACGGGTCAAGGTTATAGCACGGGTGGTACG as the sequence, how does the PBM binding z-score read?
A: Its PBM binding z-score is 3.96.

Q: ACTAATAGTTGACTTAGGGCAACCGATACGACGC was tested. Which PBM binding z-score did it give?
A: The PBM binding z-score was 0.357.

Q: Which PBM binding z-score does the source give for GCTCGGACGACAAGGTCAGAGCTTTGTCCGTAGA here?
A: The PBM binding z-score was 1.4.

Q: For CTCGAAAGGTCGTGCTCAGGTGGGTATACCAAAC, which PBM binding z-score is on record?
A: The PBM binding z-score was 3.24.

Q: How did the PBM binding z-score turn out when CCTTACGGGTCAAGGTTATTGCACGGGTGGTACG was run?
A: Its PBM binding z-score is 3.42.

Q: TCTAGTTGGTCACAGGTCACACACTCGAAATGCG was tested. Which PBM binding z-score did it give?
A: Its PBM binding z-score is 2.95.

Q: CGAACTAGTTCATCCAGGACAGTGAATACATTGA was tested. Which PBM binding z-score did it give?
A: Its PBM binding z-score is 2.23.

Q: With TCGTGTAGGTTACCAATGGGGCATTCAGCTTTCT as the sequence, how does the PBM binding z-score read?
A: The PBM binding z-score was 0.608.

Q: ATCTCTTGGTAAAGTTCAGTGAAAGATCGATAGA was tested. Which PBM binding z-score did it give?
A: The PBM binding z-score was 1.6.

Q: For CTACCAAGGTGAACAAAGTCGTTGATTACTATTC, which PBM binding z-score is on record?
A: The PBM binding z-score was 0.601.

Q: Which PBM binding z-score does the source give for TCAGACAGGTGAAGGTGACTCAGGTACGCAGTCG here?
A: The PBM binding z-score was 1.04.

Q: Which PBM binding z-score does the source give for CTACCAAGGAGAACAAGGTCGTTGATTACTATTC here?
A: Its PBM binding z-score is 1.56.

Q: For GCTTACGGGTCAAAGGTTATAGCCTGAATAGAAT, which PBM binding z-score is on record?
A: Its PBM binding z-score is 5.72.
